Values joined by “and” are separate entries in the source; they are usually repeats but may differ in a detail not shown here. Equal values may be shown once. Records with an inconclusive call do not appear. A call without a number means that no potency is given here. The source holds several records for some structures; these can differ, active in one and inactive in another. Active and inactive are the calls of the source. Calls follow the shape of the full dose curve.
Test: qHTS assay to identify small molecule antagonists of the sonic hedgehog signaling (Shh) pathway (AID 1259369); also: nearly all actives have a fitted effect of over 45% in size
Details: NIH/3T3 Gli1-Luc reporter, Shh antagonist, luminescence 24 h; series mostly up to 92.4 µM
From the text: U.S. Tox21 Program National Center for Advancing Translational Sciences [NCATS] NIH Chemical Genomics Center [NCGC] U.S. Environmental Protection Agency [EPA] National Institutes of Environmental Health Sciences [NIEHS] National Toxicology Program [NTP] U.S. Food and Drug Administration [FDA] Tox21 Assay Overview: The sonic hedgehog (Shh) pathway is essential for normal embryonic development. Dysregulation of the Shh pathway can cause severe developmental defects in organs. Therefore chemicals that interfere with the pathway are potential developmental toxicants. A cell line designated 3T3Gli1-Luc (DMB/OARSA/CFSAN/FDA, Laurel, MD), a NIH/3T3 derived clone containing stably integrated Gli1-Luc reporter is used to detect chemical interference of the Shh pathway, by changes in the expression of the firefly Luc gene under the control of the Gli1 transcriptional response element. This cell line was used to screen Tox21 libraries for identifying and prioritizing the potential developmental toxicants that interfere Shh pathway. Conditioned medium-stimulated mode was used to screen for chemicals inhibiting Shh signaling.
Tox21 Assay Protocol Summary: 3T3 Gli1-Luc cells were dispensed at 2,000 per well in 5uL of culture medium into white solid bottom 1536-well plates (Greiner Bio-One, Monroe, NC) using a Multidrop Combi (Thermo Scientific, Waltham, MA) dispenser. The assay plates were incubated at 37 C and 5% CO2 for 4hr, and then 23nL of compounds dissolved in DMSO and positive control were transferred using a Pintool station (Wako, San Diego, CA). The compound transfer was followed by the addition of 1ul conditioned medium or assay buffer using two separate tips of Flying Reagent Dispenser (FRD, Aurora Discovery, San Diego, CA). The assay plates were incubated at 37C and 5% CO2 for 24hr. For luciferase read, 4uL of Amplite Luciferase reporter gene assay reagent (AAT Bioquest, Inc. Sunnyvale, CA) was added to each well of the assay plates using FRD and incubated at room temperature for 30min. The luminescence signal was measured using a ViewLux plate reader (Perkin Elmer, Shelton, CT).
Potency is read from the fitted curve at half-maximal effect.

SMILES	Potency
[N-]=[N+]=CC(=O)OC[C@H](N)C(=O)O	inactive
CNC(=O)Oc1cccc2ccccc12	12.1 µM (active) and 9.44 µM (active)
Nc1ccc(N)cc1	54.7 µM (active) and 48.6 µM (active) and inactive
Clc1cnc(Oc2ccc(Oc3ncc(Cl)cc3Cl)cc2)c(Cl)c1	inactive
CN(C)NC(=O)CCC(=O)O	inactive
CN(C)CCC#N	inactive
CC(C)CCCCCCOC(=O)c1ccccc1C(=O)OCCCCCCC(C)C	inactive
Cc1ccccc1N	inactive
O=C(O)C(Br)Br	inactive
Cl[C@H]1OCCO[C@@H]1Cl	inactive
COc1cc(-c2ccc(N)c(OC)c2)ccc1N	6.78 µM (active) and 8.24 µM (active)
CNC(=O)O/N=C/C(C)(C)S(C)(=O)=O	inactive
CCOP(=S)(OCC)Oc1ccc([N+](=O)[O-])cc1	inactive
CN(C)C(=O)Nc1cccc(C(F)(F)F)c1	inactive
O=C(O)Cc1ccccc1	inactive
c1ccc2c(c1)CCCC2	inactive
O=[N+]([O-])c1ccc(Cl)cc1	42.9 µM (active) and inactive
O=C(O)C1C(C(=O)O)C2(Cl)C(Cl)=C(Cl)C1(Cl)C2(Cl)Cl (stereo not given)	inactive
Sc1ccccc1	inactive
ClC(Cl)c1ccccc1	inactive

SMILES	Potency
N#Cc1cccc(C#N)c1	inactive
Oc1ccc(Cl)cc1	inactive
C[C@H]1C(=O)O[C@@H]2CCN3CC=C(COC(=O)[C@](C)(O)[C@]1(C)O)[C@H]23	inactive
CCCCC(CC)C(=O)Cl (stereo not given)	inactive
Cc1ccc(N=C=O)cc1N=C=O	inactive
CCOP(=S)(OCC)Oc1cc(C)nc(C(C)C)n1	inactive
FC(F)(F)c1ccc(Cl)cc1	inactive
CCCOC(=O)c1ccccc1C(=O)OCCC	inactive
C[C@]12CC[C@H](O)CC1=CC[C@@H]1[C@@H]2CC[C@]2(C)C(=O)CC[C@@H]12	1.37 µM (active) and 19.3 µM (active)
CN(C)C(=O)Cl	inactive
Cc1cccc(C)c1NC(=O)CN1CCCC1=O	inactive
NNc1ccccc1	inactive
OC[C@@H](O)[C@H]1O[C@@H]2O[C@H](C(Cl)(Cl)Cl)O[C@@H]2[C@H]1O	inactive
CN(C)C(=O)C(c1ccccc1)c1ccccc1	inactive
CNC(=O)O/N=C(\SC)C(=O)N(C)C	inactive
OCc1ccco1	inactive
Cl/C=C/Cl	inactive
O=[N+]([O-])c1cc([As](=O)(O)O)ccc1O	inactive
Nc1ncc([N+](=O)[O-])s1	inactive
C=C(C)C(=O)OCC(CC)CCCC (stereo not given)	inactive

Reference: PubChem BioAssay (Tox21)
